# ER stress death = ER stress cell death inhibition; CSM14.1 thapsigargin ER stress survival, ATP luminescence; relative survival (cellular ATP), % at 15 µg/mL (by protocol); 48,000 tested, 0.33% active;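 active means survival measured by cellular ATP above 50% at 15 µg/ml in the first screen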;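 further: cell death triggered by about 15 µM thapsigargin; ATP read 24 h after thapsigargin was added; plate controls were thapsigargin with DMSO for no effect and DMSO without thapsigargin for full effect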
# * = called active by the depositor. This is one part of a sample in which hits are shown more often than they occur.
SMILES,ER stress death
Cc1ccc(NC(=O)CC(=O)NN)cc1,-5
CCOC(=O)CCNC(=O)/C=C/c1ccco1,9
COc1ccc(N(Cc2ccc(C(=O)NC3CCCCC3)cc2)S(=O)(=O)c2ccccc2)cc1,9
Cc1sc(NC(=O)c2ccc(-c3ccccc3)cc2)c(C#N)c1C,4
CCOC(=O)c1c(NC(=O)c2cccc(Cl)c2)sc(C(=O)Nc2ccc(OC)cc2OC)c1C,5
CCOc1cc(C2Nc3ccccc3NC3=C2C(=O)CC(c2ccc(OC)cc2)C3)ccc1OC(=O)C1CC1 (centres undefined),2
CN(C)c1nccc(N(Cc2ccccc2)Cc2ccccc2)c1C#N,83*
CCC(=O)NC(c1ccc(N(C)C)cc1)c1ccc2cccnc2c1O (centres undefined),59*
CCOc1ccc(C2Nc3ccccc3NC3=C2C(=O)CC(c2ccc(OC)cc2)C3)cc1 (centres undefined),1
O=C(CN1C(=O)/C(=C/c2ccccc2)SC1=S)NNC(=O)c1ccccc1Br,7
O=C1NC(=O)N(c2ccccc2)C(=O)/C1=C/c1cccc(Oc2ccccc2)c1,5
C=CCn1cnnc1C(CCC(C)C)CC(C)(C)O (centres undefined),5
O=C(c1ccc([N+](=O)[O-])cc1)N1CCN(Cc2cccc(Cl)c2)CC1,0
COc1ccccc1N1CCN(C(=O)COc2cccc(C)c2)CC1,0
O=C(Nc1ncccn1)c1ccc([N+](=O)[O-])o1,65*
Cc1cc(/C=N/NC(N)=O)c(C)n1-c1ccc(Br)cc1,-5
COc1ccc(N(Cc2ccc(C(=O)NC3CCCC3)cc2)S(=O)(=O)c2ccccc2)cc1,2
CCOc1cc(C2C(C(=O)OCC3CCCO3)=C(C)NC3=C2C(=O)CCC3)cc([N+](=O)[O-])c1O (centres undefined),-3
CCCCOC(=O)C1=C(C)NC2=C(C(=O)CC(c3ccccc3)C2)C1c1ccco1 (centres undefined),68*
O=C1c2ccccc2C(=O)N1c1ccc2nc(SCc3ccc([N+](=O)[O-])cc3)sc2c1,5
O=C1CCCC2=C1C(c1cccnc1)Nc1ccc(C(=O)c3ccccc3)cc1N2 (centres undefined),9
COc1ccc(C2CC(=O)C3=C(C2)Nc2ccccc2NC3c2ccc(OC)c(OC)c2)cc1 (centres undefined),12
COc1ccc(C2CC(=O)C3=C(C2)Nc2ccccc2NC3c2ccccc2Br)cc1 (centres undefined),8
COc1ccc(CC(=O)Nc2cccc(NC(=O)c3cccc(Cl)c3)c2)cc1OC,9
O=C(O)c1ccc(Cl)c(-c2ccc(C=C3C(=O)c4ccccc4C3=O)o2)c1,1
SMILES,ER stress death
COc1ccc(C(=O)N2CCN(Cc3ccccc3)CC2)cc1[N+](=O)[O-],14
CCCCOc1ccc(C2Nc3ccccc3NC3=C2C(=O)CC(C)(C)C3)cc1 (centres undefined),-3
CCC(C)c1ccc(OCCOc2ccc(/C=C3/SC(=S)N(C)C3=O)cc2OC)cc1 (centres undefined),89*
Cc1cccc(N2C(=O)CSC23C(=O)Nc2ccccc23)c1 (centres undefined),9
COc1ccc(N2C(=O)/C(=C\c3ccc(-c4ccccc4Cl)o3)SC2=S)cc1,9
C(=N/N1CCN(C(c2ccccc2)c2ccccc2)CC1)/c1ccccc1,10
COC(=O)c1ccc(C2Nc3ccccc3NC3=C2C(=O)CC(C)(C)C3)cc1 (centres undefined),7
Cn1ccnc1Sc1ccc([N+](=O)[O-])cc1,4
CCc1nnc(NC(=O)CCCOc2ccc(Cl)cc2C)s1,8
COc1cccc(/C=C2\SC(=S)N(c3cccc(F)c3)C2=O)c1O,5
COc1cc2c(cc1NC(=O)c1ccccc1Br)oc1ccccc12,3
CCOc1ccc2c(c1)-c1c(ssc1=S)C(C)(C)N2C(=O)CN1C(=O)c2ccccc2C1=O,9
O=C(CC(=S)c1cccs1)c1ccncc1,61*
O=[N+]([O-])c1ccc(OCc2ccccc2Cl)cc1,4
CC1=NNC(=O)C1CC(=O)N/N=C/c1c(O)ccc2ccccc12 (centres undefined),-2
COc1ccc(CCN=Cc2c(O)n(-c3c(Cl)cccc3Cl)c3ccccc23)cc1OC,120*
Cc1ccc2c(c1)NC(c1ccc3c(c1)OCO3)C1=C(CC(c3ccccc3)CC1=O)N2 (centres undefined),92*
COc1ccc(C(=O)NCCOc2ccccc2F)cc1OC,10
CCOc1ccc(Nc2nc(-c3c(C)nc4cc(C)ccn34)cs2)cc1,96*
Cc1ccc([N+](=O)[O-])cc1NC(=O)c1cc2ccccc2cc1O,8
COc1ccc(C2Nc3ccccc3NC3=C2C(=O)CC(c2ccccc2)C3)cc1 (centres undefined),22
CC1(C)C(=O)N(Cc2ccccc2)c2ccccc2N1C(=O)c1ccc([N+](=O)[O-])cc1,4
CC1(C)CC(NC(=O)CN2CCN(CC(=O)NC3CC(C)(C)NC(C)(C)C3)CC2)CC(C)(C)N1,2
O=S(=O)(NCC(c1ccccc1)N1CCOCC1)c1ccccc1 (centres undefined),-1
COc1ccc(C(=O)N2c3ccccc3N(Cc3ccccc3)C(=O)C2(C)C)cc1,110*
O=C(/C=C/c1ccc2c(c1)OCO2)c1ccc(Br)cc1,4
Cc1ccc(-c2nnc(NC(=O)Nc3ccc(Cl)cc3)s2)cc1,8
CCOc1ccc(NC(=O)/C=C\C(=O)O)cc1,-10

# Source: PubChem (Sanford-Burnham Center for Chemical Genomics)
